About 600 (1.2%) of roughly 51,000 compounds were called active. Inconclusive results (about 2%) are left out. This is one part of a sample in which actives are shown more often than they occur. A number with no mark means an inactive call. No stated cut-off is given here; in the data, active means potency below about 11 µM; inconclusive means mostly about 12 µM to 25 µM; inactive means weaker than that;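 the screen sought inhibitors and activators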.
test system: pyruvate kinase (Bacillus stearothermophilus); test: Pyruvate Kinase; settings: purified pyruvate kinase, luminescence ATP production; ribose 5-phosphate activator present at AC10
Description: Pyruvate kinase (partially purified from Bacillus stearothermophilus) was assayed for its ability to generate ATP from ADP using phosphoenolpyruvate (PEP) as a substrate. ATP generation was detected in a coupled reaction by luciferase-mediated luminescence, an ATP-dependent process. Pyruvate kinase substrates, PEP and ADP, were present in the assay at Km and […]-fold below Km respectively. The enzyme was assayed at an intermediate level of activity to screen for inhibitors and activators. In addition, ribose 5 phosphate, a positive modulator of pyruvate kinase, was included in the assay at AC10 in order to identify possible potentiators.
NCGC Assay Protocol Summary:
Three uL of substrate mix (final concentration, 50 mM imidazole pH 7.2, 50 mM KCl, 7 mM MgCl2, 2 mM PEP, 0.1 mM ADP, 0.7 nM ribose 5 phosphate, 0.01% Tween 20, 0.05% BSA) was dispensed into 1536 well plates. 23 nL of compound were delivered by a pin tool and 1 uL of enzyme mix (final concentration, 10 nM pyruvate kinase, 50 mM imidazole pH 7.2, 0.05% BSA) was added. After centrifugation at 1000 rpm for less than a minute, plates were incubated at room temperature for 2 hours. Three uL of detection and kinase stop mix (PKLight, Cambrex) was added, the plates centrifuged, and luminescence read by a ViewLux (Perkin Elmer) at 5 second exposure/plate. Data were normalized to the controls for AC100 stimulation (5 uM ribose 5 phosphate) and to AC100 inhibition (110 uM luteolin).
Potency means the concentration at half of the fitted maximal effect.

Compound | Potency
O=C(CN1C(=O)COc2ccccc21)NCCN1CCc2ccccc2C1 | > 57 µM
COc1ccc(S(=O)(=O)N(CCCN2CCCC2=O)Cc2cc3c(C)ccc(C)c3[nH]c2=O)cc1 | > 57 µM
O=C(O)CSCc1nc2ccccc2s1 | > 57 µM
Cc1nnc(NC2=NCCCCC2)o1 | > 57 µM
COc1cc(OC)cc(C(=O)Nc2ncc3c(n2)CC(C)(C)CC3=O)c1 | > 57 µM
COc1ccccc1C(=O)Oc1ccc(N2C(=O)CCC2=O)cc1 | > 57 µM
CN(CCc1ccccn1)S(=O)(=O)c1ccc2c3c(cccc13)C(=O)N2 | > 57 µM
COc1ccc(CCN2C(=O)c3[nH]nc(-c4ccccc4O)c3C2c2ccc(C)cc2)cc1OC (configuration not stated) | > 57 µM
CCc1nnc(NC(=O)CSc2nnc(-c3ccncc3)n2Cc2ccccc2)s1 | > 57 µM
Cn1nnnc1SCc1cc(=O)[nH]c2ccccc12 | > 57 µM
C=CCn1c(COc2ccccc2)nnc1SCC(=O)NCC(=O)OCC | > 57 µM
COc1ccccc1N=C1SC(C)CN1C(=O)C1CCC1 (configuration not stated) | > 57 µM
CCOC(=O)c1sc2nc(CSCC(=O)OCc3ccc(C(=O)OC)o3)[nH]c(=O)c2c1C | > 57 µM
CCOC(=O)N1CCN(CC(=O)c2c(C)[nH]c3ccccc23)CC1 | > 57 µM
O=C(Nc1cnn(Cc2ccc(Cl)cc2)c1)C1CCCC1 | > 57 µM
CCN1CCN(C(=O)c2ccccc2N(C)S(=O)(=O)c2ccc(C)cc2)CC1 | > 57 µM
COc1ccc(-c2cc3ccc(OCc4nn[nH]n4)cc3oc2=O)cc1 | 5.08 µM (active)
COc1ccc(CNC(=O)c2cc3c(=O)n4ccccc4nc3n(CC3CCCO3)c2=N)cc1 (configuration not stated) | > 57 µM
CCC(CC)C(=O)Nc1cc(C(=O)OC)cc(C(=O)OC)c1 | > 57 µM

Compound | Potency
O=S(=O)(N1CCOCC1)N1CCN(c2ccccc2F)CC1 | > 57 µM
CC(C)n1c(SCC(=O)Nc2ccccc2N2CCCCC2)nc2c1c(=O)n(C)c(=O)n2C | > 57 µM
CNC(=O)C1CC(=O)N(Cc2ccc3c(c2)OCO3)C(=Nc2ccc(F)cc2)S1 (configuration not stated) | > 57 µM
Cn1c(SCc2c(F)cccc2Cl)nnc1-c1cnccn1 | > 57 µM
CNC(=O)CSc1nnc(CCc2ccccc2)n1-c1ccccc1 | > 57 µM
COC(=O)c1[nH]c2ccccc2c1NS(=O)(=O)c1ccc(OC)cc1OC | > 57 µM
CC(C)C(=O)N1CCN(CCN=CC2=C(O)CC(c3ccco3)CC2=O)CC1 (configuration not stated) | > 57 µM
CCc1ccccc1NC(=O)CSc1nnc([C@@H](NC(=O)OC(C)(C)C)C(C)CC)o1 (some centres not stated) | > 57 µM
Cc1nnc(SCC(N)=O)n1CC1CCCO1 (configuration not stated) | > 57 µM
O=C(NCc1cn2ccsc2n1)Nc1ccc(Cl)cc1 | > 57 µM
Fc1ccccc1OCCCCn1cncn1 | > 57 µM
N#CCCN(CCC#N)c1nnc(-c2ccccc2)s1 | > 25.6 µM
Cn1c(C(=O)NCCN2CCc3ccccc3C2)cc2c(=O)[nH]c3ccccc3c21 | 9.21 µM (active)
CCn1c(SCC(=O)Nc2nc3ccc(OC)cc3s2)nnc1-c1ccoc1C | > 57 µM
O=C(NCc1ccccc1)C1C(=O)N(Cc2ccccc2)C(=O)C1C1(O)CCCC1 (configuration not stated) | > 25.6 µM
O=C(Nc1ccc(NC(=O)c2cccs2)cn1)c1ccco1 | 7.2 µM (active)
COCC(C)n1c(SCc2ccc(C(=O)OC)o2)nc2ccccc2c1=O (configuration not stated) | > 57 µM
CCCCC(=O)N(c1ccc(OC)cc1)C1C=CS(=O)(=O)C1 (configuration not stated) | > 57 µM

— PubChem BioAssay AID361 (National Center for Advancing Translational Sciences (NCATS), 2006)
